The values below come from PubChem BioAssay (NCATS).

A short description of assay [1]: Primary qHTS for small molecule stabilizers of the endoplasmic reticulum resident proteome: Secreted ER Calcium Modulated Protein (SERCaMP) assay (AID 1508630). Further: on the % scale 0 is the no-effect control and ±100 the full control effect. The gist of the method:
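The SH-SY5Y reporter protocol was run at 3 concentrations up to 38.3 uM (primary) or 11 concentrations (follow-up): 16 h compound, 100 nM thapsigargin for 4 h, then extracellular luciferase luminescence.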
Background: In qHTS, concentration-response curves come from the screen itself.

For assay [2], the target named is Cytochrome P450 2D6 (Homo sapiens) (UniProt P10635). Nature of the assay: Cytochrome P450 family 2 subfamily D member 6 (CYP2D6) small molecule antagonists: luciferase biochemical (cell-free) qHTS assay (AID 1645840; active means well fitted curve in the direction sought with a large enough effect in the repeat runs; an effect the other way counts as inactive or inconclusive; further: nearly all actives have a fitted effect of over 55% in size; further: potency means the concentration at half of the fitted maximal effect; on activity change, negative = inhibition: on the % scale 0 is the no-effect control and ±100 the full control effect). The gist of the method:
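P450-Glo CYP2D6 system: proluciferin substrate converted by enzyme to luciferin, read by luminescence proportional to activity. Enzyme-substrate mix with compound 10 min at room temperature, then NADPH regeneration 1 h before detection reagent.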

Assay [3] in a line: Primary qHTS for inhibitors of nuclear receptor binding SET domain protein 2 (NSD2) in an RCH-ACV wild type WT cells (2C) (AID 1645877). Further: nearly all actives have a fitted effect of over 70% in size. Further: potency means the concentration at half of the fitted maximal effect.
The nature of assay [4]: Primary qHTS for inhibitors of nuclear receptor binding SET domain protein 2 (NSD2) in an isogenic RCH-ACV NSD2 p.E1099K mutant (9B) (AID 1645876). Further: nearly all actives have a fitted effect of over 70% in size. Further: potency means the concentration at half of the fitted maximal effect.
In assay [5] the target is Catechol O-methyltransferase (Homo sapiens) (UniProt P21964). Put plainly: Confirmatory Screen for Target Class Profiling of Small Molecule Inhibitors of Methyltransferases (AID 1745852). On activity change, negative = inhibition: on the % scale 0 is the no-effect control and ±100 the full control effect. Conditions: MTase-Glo luminescence, SAH detection, recombinant enzyme; measured here: COMT max response; stronger effect = lower value.
Sequence of Catechol O-methyltransferase (Homo sapiens) (P21964 whole entry, looked up): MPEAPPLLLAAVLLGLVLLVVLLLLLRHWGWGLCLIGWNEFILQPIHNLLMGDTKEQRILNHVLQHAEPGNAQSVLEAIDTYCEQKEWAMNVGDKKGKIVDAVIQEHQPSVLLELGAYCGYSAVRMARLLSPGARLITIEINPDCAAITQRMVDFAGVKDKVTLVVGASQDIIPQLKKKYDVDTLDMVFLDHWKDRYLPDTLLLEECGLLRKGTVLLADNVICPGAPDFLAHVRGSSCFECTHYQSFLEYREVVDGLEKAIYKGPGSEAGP
The target of assay [6] is Guanidinoacetate N-methyltransferase (Homo sapiens) (UniProt Q14353). The assay is described as above. The conditions noted are these: MTase-Glo luminescence, SAH detection, recombinant enzyme; at 57.3 µM (top of the series).
In assay [7] the target is Nicotinamide N-methyltransferase (Homo sapiens) (UniProt P40261). Described as above. Conditions: MTase-Glo luminescence, SAH detection, recombinant enzyme; measured here: NNMT max response; stronger effect = lower value.
Sequence of Nicotinamide N-methyltransferase (Homo sapiens) (P40261 whole entry, looked up): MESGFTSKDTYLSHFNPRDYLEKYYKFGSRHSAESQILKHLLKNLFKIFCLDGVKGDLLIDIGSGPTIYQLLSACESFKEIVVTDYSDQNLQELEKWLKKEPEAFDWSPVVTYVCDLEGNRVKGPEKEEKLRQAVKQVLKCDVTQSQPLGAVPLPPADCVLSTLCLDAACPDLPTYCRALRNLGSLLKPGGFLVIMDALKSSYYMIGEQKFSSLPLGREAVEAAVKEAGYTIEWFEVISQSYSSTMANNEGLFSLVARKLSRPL
The target in assay [8] is Phenylethanolamine N-methyltransferase (Homo sapiens) (UniProt P11086). The description is as above. The conditions noted are these: MTase-Glo luminescence, SAH detection, recombinant enzyme; measured here: PNMT max response; stronger effect = lower value.
Sequence of Phenylethanolamine N-methyltransferase (Homo sapiens) (P11086 whole entry, looked up): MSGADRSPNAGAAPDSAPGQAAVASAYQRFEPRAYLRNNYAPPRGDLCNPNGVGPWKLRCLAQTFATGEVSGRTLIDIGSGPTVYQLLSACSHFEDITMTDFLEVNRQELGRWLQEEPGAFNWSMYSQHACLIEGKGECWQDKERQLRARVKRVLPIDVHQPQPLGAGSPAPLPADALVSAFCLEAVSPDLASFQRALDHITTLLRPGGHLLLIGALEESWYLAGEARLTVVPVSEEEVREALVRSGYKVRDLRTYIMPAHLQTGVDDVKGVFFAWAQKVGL
In assay [9] the target is Cytochrome P450 2C9 (Homo sapiens) (UniProt P11712). Put plainly: Cytochrome P450 family 2 subfamily C member 9 (CYP2C9) small molecule antagonists: luciferase biochemical (cell-free) qHTS assay (AID 1645842; active means well fitted curve in the direction sought with a large enough effect in the repeat runs; an effect the other way counts as inactive or inconclusive; further: nearly all actives have a fitted effect of over 55% in size; further: potency means the concentration at half of the fitted maximal effect). Put shortly: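 P450-Glo CYP2C9 system: proluciferin substrate with enzyme in mix containing 0.4% BSA, 10 min at room temperature, then NADPH regeneration solution added and incubated 1 h at 37C. Detection reagent stopped reaction; luminescence read after 20 min as RLU.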
Sequence of Cytochrome P450 2C9 (Homo sapiens) (P11712 whole entry, looked up): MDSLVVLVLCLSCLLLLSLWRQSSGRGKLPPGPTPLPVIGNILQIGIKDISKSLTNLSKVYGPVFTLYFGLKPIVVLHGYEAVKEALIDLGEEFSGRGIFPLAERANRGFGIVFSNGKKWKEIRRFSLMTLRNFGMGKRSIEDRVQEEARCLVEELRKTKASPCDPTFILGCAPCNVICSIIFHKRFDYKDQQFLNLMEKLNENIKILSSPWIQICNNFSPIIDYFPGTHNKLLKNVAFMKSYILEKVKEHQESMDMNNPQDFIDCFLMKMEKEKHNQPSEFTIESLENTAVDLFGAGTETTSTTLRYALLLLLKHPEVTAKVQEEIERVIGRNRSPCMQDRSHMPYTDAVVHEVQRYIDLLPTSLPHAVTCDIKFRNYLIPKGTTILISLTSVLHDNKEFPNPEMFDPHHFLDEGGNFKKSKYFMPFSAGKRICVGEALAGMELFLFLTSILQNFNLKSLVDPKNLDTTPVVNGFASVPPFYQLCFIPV

The target of the next assay is Papain (Carica papaya) (UniProt P00784). Put plainly: Primary qHTS assay for inhibitors of the protease papain (AID 1645873).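 Further: papain turnover of Z-FR-AMC read as the AMC fluorescence gain over 10 min; on the % scale 0 is the no-effect control and ±100 the full control effect.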
Sequence of Papain (Carica papaya) (P00784 whole entry, looked up): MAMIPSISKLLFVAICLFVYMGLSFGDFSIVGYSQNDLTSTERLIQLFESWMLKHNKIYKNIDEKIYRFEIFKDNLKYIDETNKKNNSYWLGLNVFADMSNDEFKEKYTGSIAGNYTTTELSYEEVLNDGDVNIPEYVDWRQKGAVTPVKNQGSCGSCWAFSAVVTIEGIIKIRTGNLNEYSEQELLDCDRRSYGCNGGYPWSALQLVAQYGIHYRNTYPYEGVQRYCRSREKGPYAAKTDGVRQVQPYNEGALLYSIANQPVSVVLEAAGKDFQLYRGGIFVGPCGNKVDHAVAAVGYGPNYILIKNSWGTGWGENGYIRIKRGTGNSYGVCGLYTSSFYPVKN
Assay [10] addresses Cytochrome P450 3A4 (Homo sapiens) (UniProt P08684). Put plainly: Cytochrome P450 family 3 subfamily A member 4 (CYP3A4) small molecule antagonists: luciferase qHTS assay (AID 1645841; active means well fitted curve in the direction sought with a large enough effect in the repeat runs; an effect the other way counts as inactive or inconclusive; further: nearly all actives have a fitted effect of over 45% in size; further: potency means the concentration at half of the fitted maximal effect). The gist of the method: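 Luminescent CYP3A4 activity readout: compounds plus enzyme-substrate mix 10 min at room temperature, reaction started with NADPH regenerating system for 1 h, stopped with detection reagent, read after 20 min. Ketoconazole served as control.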

Assay [11] has as its target Rap guanine nucleotide exchange factor 3 (Homo sapiens) (UniProt O95398). Put plainly: Confirmatory qHTS for antagonist of cAMP-regulated guanine nucleotide exchange factor 3 (EPAC1) (AID 1645880).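 Further: plate controls were DMSO only for no effect and full effect of the ATA control for full effect; nearly all actives have a fitted effect of over 55% in size.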 The gist of the method:
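Released BODIPY-GDP fluoresces less than Rap1-bound BODIPY-GDP; the signal is followed at 480/540 nm at 5-min intervals over 30 min, after 5 min at room temperature. Reactions contain 100 nM EPAC1, 250 nM RAP1B-BODIPY-GDP and 50 uM GDP; results are normalized to ATA and DMSO.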

Assay [12] shares this target. Nature of the assay: Confirmatory qHTS for agonist of cAMP-regulated guanine nucleotide exchange factor 3 (EPAC1) (AID 1645881). Further: potency means the concentration at half of the fitted maximal effect; nearly all actives have a fitted effect of over 75% in size.
In assay [13] the target is Rap guanine nucleotide exchange factor 4 (Homo sapiens) (UniProt Q8WZA2). Nature of the assay: Confirmatory qHTS for agonist of cAMP-regulated guanine nucleotide exchange factor 4 (EPAC2) (AID 1645884).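 Further: nucleotide exchange releases bodipy-GDP from Rap1 and this lowers its fluorescence; potency means the concentration at half of the fitted maximal effect; nearly all actives have a fitted effect of over 65% in size.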
Sequence of Rap guanine nucleotide exchange factor 4 (Homo sapiens) (Q8WZA2 whole entry, looked up): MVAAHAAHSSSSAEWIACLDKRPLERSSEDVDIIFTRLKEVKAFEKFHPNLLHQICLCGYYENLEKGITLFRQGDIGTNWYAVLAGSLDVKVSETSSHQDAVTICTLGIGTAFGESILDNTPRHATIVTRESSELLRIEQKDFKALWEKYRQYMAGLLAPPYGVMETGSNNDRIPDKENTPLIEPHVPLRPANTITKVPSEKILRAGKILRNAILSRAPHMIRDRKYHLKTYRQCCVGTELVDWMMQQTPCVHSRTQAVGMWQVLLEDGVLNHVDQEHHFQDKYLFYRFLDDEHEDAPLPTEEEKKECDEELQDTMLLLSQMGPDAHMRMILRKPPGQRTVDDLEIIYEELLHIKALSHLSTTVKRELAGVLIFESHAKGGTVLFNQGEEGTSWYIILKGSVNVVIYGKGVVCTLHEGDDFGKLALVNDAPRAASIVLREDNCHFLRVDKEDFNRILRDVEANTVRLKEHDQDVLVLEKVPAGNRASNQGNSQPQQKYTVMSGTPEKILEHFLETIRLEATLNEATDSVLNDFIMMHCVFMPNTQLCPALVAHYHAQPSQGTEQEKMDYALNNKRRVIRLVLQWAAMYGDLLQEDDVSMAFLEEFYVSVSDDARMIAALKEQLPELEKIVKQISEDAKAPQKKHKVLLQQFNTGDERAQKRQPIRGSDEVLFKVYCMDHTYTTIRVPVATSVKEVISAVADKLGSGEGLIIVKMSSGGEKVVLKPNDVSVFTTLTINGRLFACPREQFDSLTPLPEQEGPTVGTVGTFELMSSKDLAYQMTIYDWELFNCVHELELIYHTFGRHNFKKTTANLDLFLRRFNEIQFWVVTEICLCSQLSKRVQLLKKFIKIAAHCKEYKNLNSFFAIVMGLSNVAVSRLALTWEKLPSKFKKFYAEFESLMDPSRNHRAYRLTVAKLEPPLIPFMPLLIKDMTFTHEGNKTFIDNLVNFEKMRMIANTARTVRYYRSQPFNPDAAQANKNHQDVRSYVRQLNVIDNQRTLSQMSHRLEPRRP
Assay [14] has the same target. Nature of the assay: Confirmatory qHTS for antagonist of cAMP-regulated guanine nucleotide exchange factor 4 (EPAC2) (AID 1645885). Further: on the % scale 0 is the no-effect control and ±100 the full control effect; nearly all actives have a fitted effect of over 25% in size.
Assay [15] in a line: NCATS anti-infectives library activity on HEK293 viability as a counter-qHTS vs the C. elegans viability qHTS (AID 1745854). Further: potency means the concentration at half of the fitted maximal effect. The gist of the method:
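Cytotoxicity counter-screen to a worm viability qHTS: CellTiter-Glo luminescence read 10 min after reagent addition. Compounds (final up to 41.7 uM, a 1:5 dilution series) incubated 24 hr at 37C with 1,500 HEK293 cells per well; digitonin control.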

Assay [16] is described as follows: A High-Content qHTS Against Drug Library for the Identification of Small Molecules that Inhibit DYT1 Early Onset Primary Dystonia-Associated Cell Pathology (AID 1645839; calls by dose curve). The gist of the method:
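High-content imaging quantified EGFP-TorsinA mislocalization in HEK293-derived cells inducibly expressing DYT1 mutant torsinA, after 48 h exposure to compound given together with tetracycline induction. Cell count served as a toxicity channel alongside %pathology.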

“And” between values parts separate entries of the source, which are not always exact repeats. Identical values can stand only once. Inconclusive results are not listed. The source made the active and inactive calls. Unless noted, the call rests on the fitted dose curve; in most records, active means well fitted curve in the direction sought with a large enough effect; inconclusive means small, poorly fitted or top-dose-only effect, or another doubt; inactive means no such curve, though single readings can be large; an effect the other way counts as inactive or inconclusive.

Sequence of Cytochrome P450 2D6 (Homo sapiens) (P10635 whole entry, looked up): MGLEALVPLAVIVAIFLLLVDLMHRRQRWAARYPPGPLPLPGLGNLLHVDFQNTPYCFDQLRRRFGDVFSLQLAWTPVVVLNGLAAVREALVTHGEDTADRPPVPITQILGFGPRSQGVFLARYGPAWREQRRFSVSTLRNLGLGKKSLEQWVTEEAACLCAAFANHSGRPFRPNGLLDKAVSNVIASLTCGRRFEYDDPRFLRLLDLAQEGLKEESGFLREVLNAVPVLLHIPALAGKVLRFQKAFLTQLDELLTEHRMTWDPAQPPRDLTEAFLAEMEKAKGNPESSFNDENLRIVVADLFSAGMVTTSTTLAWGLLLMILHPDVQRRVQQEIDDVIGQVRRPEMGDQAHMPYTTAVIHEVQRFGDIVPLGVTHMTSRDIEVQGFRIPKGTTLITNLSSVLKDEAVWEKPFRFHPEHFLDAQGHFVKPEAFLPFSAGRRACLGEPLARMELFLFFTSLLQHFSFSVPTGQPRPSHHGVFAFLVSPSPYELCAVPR
Sequence of Cytochrome P450 3A4 (Homo sapiens) (P08684 whole entry, looked up): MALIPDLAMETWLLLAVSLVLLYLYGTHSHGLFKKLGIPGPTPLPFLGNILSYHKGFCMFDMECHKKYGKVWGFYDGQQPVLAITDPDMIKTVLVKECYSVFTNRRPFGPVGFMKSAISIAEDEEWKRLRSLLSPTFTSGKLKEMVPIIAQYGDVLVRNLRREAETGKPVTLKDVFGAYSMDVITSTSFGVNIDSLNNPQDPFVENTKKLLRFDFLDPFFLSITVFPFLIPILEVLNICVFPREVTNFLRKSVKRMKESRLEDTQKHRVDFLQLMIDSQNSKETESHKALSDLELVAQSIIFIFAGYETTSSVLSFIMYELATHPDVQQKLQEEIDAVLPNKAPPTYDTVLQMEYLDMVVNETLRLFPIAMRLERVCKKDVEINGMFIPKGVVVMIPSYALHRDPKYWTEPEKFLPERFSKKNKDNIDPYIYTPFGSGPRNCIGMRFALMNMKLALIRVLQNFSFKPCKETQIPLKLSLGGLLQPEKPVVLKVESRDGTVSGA
Sequence of Rap guanine nucleotide exchange factor 3 (Homo sapiens) (O95398 whole entry, looked up): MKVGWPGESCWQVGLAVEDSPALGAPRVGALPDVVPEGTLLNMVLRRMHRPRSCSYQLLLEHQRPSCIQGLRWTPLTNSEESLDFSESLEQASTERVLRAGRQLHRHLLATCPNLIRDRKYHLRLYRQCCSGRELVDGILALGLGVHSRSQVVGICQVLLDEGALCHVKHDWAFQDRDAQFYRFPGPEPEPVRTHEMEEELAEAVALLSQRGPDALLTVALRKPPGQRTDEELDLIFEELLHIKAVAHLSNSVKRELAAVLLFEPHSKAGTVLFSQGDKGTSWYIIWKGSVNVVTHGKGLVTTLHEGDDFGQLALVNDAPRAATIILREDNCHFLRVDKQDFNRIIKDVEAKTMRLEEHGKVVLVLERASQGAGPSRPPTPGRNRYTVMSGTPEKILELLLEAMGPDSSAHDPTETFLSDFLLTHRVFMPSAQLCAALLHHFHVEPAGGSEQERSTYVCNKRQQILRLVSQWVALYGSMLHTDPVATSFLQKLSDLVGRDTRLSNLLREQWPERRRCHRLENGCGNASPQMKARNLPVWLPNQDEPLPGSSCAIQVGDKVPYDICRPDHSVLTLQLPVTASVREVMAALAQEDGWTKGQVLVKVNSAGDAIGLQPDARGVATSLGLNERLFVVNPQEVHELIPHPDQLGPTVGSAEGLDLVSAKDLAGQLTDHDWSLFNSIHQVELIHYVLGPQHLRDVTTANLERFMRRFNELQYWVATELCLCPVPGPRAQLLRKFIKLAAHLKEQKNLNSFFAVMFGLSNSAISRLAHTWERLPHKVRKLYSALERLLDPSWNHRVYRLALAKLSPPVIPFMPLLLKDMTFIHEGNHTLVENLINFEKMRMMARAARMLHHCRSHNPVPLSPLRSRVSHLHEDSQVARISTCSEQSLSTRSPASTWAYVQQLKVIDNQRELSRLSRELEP

Consider `CC(C)=CCC/C(C)=C/CC/C(C)=C/C(=O)OCC(=O)[C@@]1(O)CC[C@H]2[C@@H]3CCC4=CC(=O)C=C[C@]4(C)[C@H]3[C@@H](O)C[C@@]21C`, for which the Potency entry in [1] and in assay [2] was “inactive” throughout. Also, in assay [3], the Potency was 4.73 µM (active).
With `CC(C)N(CCC(=O)c1ccc2ccccc2c1)Cc1ccccc1`, the Potency entry in assay [1] was “inactive”. The Potency is 6.61 µM (active) and 8.2 µM (active) in [4]; 5.25 µM (active) and 11.6 µM (active) in assay [3]. Also, the activity in assay [5] was 3.44%; in assay [7] it was -17.4%; in assay [8] it was 4.13%. Besides, the activity change, negative = inhibition in assay [6] worked out at 9.33%.
Take `COC(=O)/C=C(/C)N`: the Potency result in assay [1], in assay [2], in assay [4] and in [3] was “inactive” in each case.
`O=C(O)/C=C(\CC(=O)O)C(=O)O`: the Potency result in assay [1], in [9] and in assay [3] was “inactive” in each case.
On to `O=C(OCCN1CCOCC1)c1cccnc1Nc1cccc(C(F)(F)F)c1`, for which the Potency result in assay [1], in [4] and in assay [3] was “inactive” each time.
With `COc1ccccc1N1CCN(CCN2C(=O)CC3(CCCC3)CC2=O)CC1`, the Potency result in [1], in assay [4] and in [3] was “inactive” each time. The outcome in the assay with Papain (Carica papaya) is “inactive”.
With `CCCCCCCCCCCCCCCCCCNC(=O)OC1CCN(C(=O)OC[C@H](COC(=O)N(Cc2cccc[n+]2CC)C(=O)c2ccccc2OC)OC)CC1`, in [1], the Potency entry is “inactive”. The Potency in assay [2] is 17.4 µM (active); in [4], 2.66 µM (active); in [3], 2.66 µM (active).
On to `CC(C)(C)c1nnc(NS(=O)(=O)c2ccccc2)s1`, for which the Potency result in assay [1], in assay [2], in [4] and in assay [3] was “inactive” each time.
Turning to `O=C1NC(=O)/C(=C/c2ccc3c(c2)OC(F)(F)O3)S1`, in assay [1], the Potency result was “inactive”. Moreover, the outcome in the assay with Papain (Carica papaya) is “inactive”.
Consider `CCCCCOc1ccc(C2SC(=O)NC2=O)cc1OCC` (configuration not stated), for which the Potency entry in assay [1] and in assay [3] was “inactive” each time. In assay [9], the Potency is 7.76 µM (active).
In the case of `Nc1ncnc2n[nH]c(Nc3ccc(F)cc3)c12`, in [1], the Potency entry was “inactive”. In addition, in the assay with Papain (Carica papaya), the outcome is “inactive”.
For `CCC1=C[C@@H]2CN(C1)Cc1c([nH]c3ccccc13)[C@@](C(=O)OC)(c1cc3c(cc1OC)N(C)[C@H]1[C@@](O)(C(=O)OC)[C@H](OC(C)=O)[C@]4(CC)C=CCN5CC[C@]31[C@@H]54)C2`, the Potency entry in assay [1] is “inactive”. Besides, the Potency in [4] was 2.1 nM (active) and 162 nM (active); in [3], 2.1 nM (active) and 162 nM (active).
On to `Nc1ccc2cc3ccc(N)cc3nc2c1`, for which the Potency result in assay [1], in assay [9], in assay [11] and in [14] was “inactive” throughout. Further, the Potency is 4.36 µM (active) in assay [10]; 2.37 µM (active) in [4]; 1.68 µM (active) in [3]; 17.7 µM (active) in [12]; 22.3 µM (active) in [13].
Consider `CC[C@@]1(O)C(=O)OCc2c1cc1n(c2=O)Cc2c-1nc1ccccc1c2/C=N/OC(C)(C)C`, for which the Potency result in [1], in assay [4] and in assay [3] was “inactive” throughout.
As for `O=C(O)Cc1ccccc1Oc1ccc(Cl)cc1Cl`, the Potency result in assay [1], in assay [2], in assay [4] and in assay [3] was “inactive” in each case.
Regarding `O=C(OCC(COC(=O)c1cccnc1)(COC(=O)c1cccnc1)COC(=O)c1cccnc1)c1cccnc1`, the Potency entry in assay [1], in [2], in assay [4] and in assay [3] was “inactive” throughout.
Turning to `CCCCCCCCCCCCCCCC[n+]1ccccc1`, in assay [1], the Potency result is “inactive”. Further, the Potency in assay [4] was 0.376 µM (active); in assay [3], 0.335 µM (active); in [15], 11.2 µM (active).
Consider `N[C@@H](Cn1ccc(=O)c(O)c1)C(=O)O`, for which the Potency entry in [1] is “inactive”. In addition, the outcome in the assay with Papain (Carica papaya) is “inactive”. Further, the activity change, negative = viability loss in assay [4] is -1.02% [at 4.96 µM] (inactive). The activity change, negative = cell killing in assay [3] is -0.615% [at 4.96 µM] (inactive).
Turning to `CCOC(=O)C1=C(C)NC(C)=C(C(=O)OCC)C1c1ccccc1/C=C/C(=O)OC(C)(C)C`, the Potency entry in assay [1] was “inactive”. Further, the Potency is 0.49 µM (active) in assay [9], 21.1 µM (active) in assay [4] and 16.8 µM (active) in [3].
With `C[N+](C)(C)CCO`, the Potency result in assay [1] is “inactive”. Besides, the outcome with Papain (Carica papaya) is “inactive”.
For the molecule `Cc1cc(OCCOCC[N+](C)(C)Cc2ccccc2)ccc1C(C)(C)CC(C)(C)C`, the Potency entry in assay [1] was “inactive”. For the same molecule, the results for the Potency in [2], in assay [4] and in assay [3] were 7.76 µM (active), 1.19 µM (active) and 1.19 µM (active), respectively.
For the molecule `CCN(CC)CCNC(=O)c1ccc(NS(C)(=O)=O)cc1`, in [1], the Potency result is “inactive”. Also, in the assay with Papain (Carica papaya), the outcome is “inactive”.
For the molecule `O=C(O)Cc1ccc(OCCNC[C@H](O)c2ccccc2)cc1`, the Potency entry in assay [1] and in assay [9] was “inactive” throughout.
Take `NCC(=O)O`: the Potency entry in [16] is “inactive”.
On to `C=CCOc1cc(Cl)ccc1C(=O)NCCN(CC)CC`, for which the Potency entry in assay [16], in assay [9], in assay [4] and in [3] was “inactive” throughout. The Potency in assay [2] is 0.275 µM (active).
Regarding `CCCC(=O)OCOC(=O)C1=C(C)NC(C)=C(C(=O)OC)C1c1cccc(Cl)c1Cl` (configuration not stated), the Potency entry in assay [16], in [4] and in assay [3] was “inactive” each time. Further, the Potency in assay [2] was 16.2 µM (active); in assay [9] it was 2.04 µM (active).
For `COC(=O)c1cc(Cl)ccc1OC`, the Potency entry in assay [16], in assay [2], in [9] and in assay [4] was “inactive” in each case.
Regarding `O=C1CC[C@H](C(=O)N2CCCCC2)N1`, the Potency entry in [16], in assay [2], in assay [9], in assay [4] and in assay [3] was “inactive” each time.
Turning to `COc1c(N2C[C@@H]3CCCN[C@@H]3C2)c(F)cc2c(=O)c(C(=O)O)cn(C3CC3)c12`, the Potency entry in [16], in assay [2] and in [9] was “inactive” throughout.
`CCOC(=O)c1ccc(OCCN2C[C@H](O)[C@@H](O)[C@H](O)[C@H]2CO)cc1`: the Potency entry in [16], in [2], in [10], in assay [4] and in assay [3] was “inactive” in each case.
